# Compounds with a hit are over-represented: about 1.9% of the library has one in this group of screens.
# PrPC surface inh: inhibitors of human cell surface prion protein PrPC; inhibition, % at 13.8 µM; P04156; TR-FRET read-out; 370,000 tested, 0.43% active; in the data active means inhibition above about 24%
# PfHsp40 yeast: rescue of PfHsp40-mediated yeast toxicity; S. cerevisiae expressing PfHsp40, growth rescue, ATP luminescence; growth rescue, % at 12.5 µM; 340,000 tested, 0.68% active; in the data active means growth rescue above about 28%, passing the limit was not always enough;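 further: yeast W303a lacking pdr1 and pdr3 grown in galactose medium; growth measured after three days at 30 °C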
# PriA SSB inh: blocks PriA binding to SSB C-terminal tail | inhibition, % at 33 µM | AlphaScreen SSBct-PriA binding, biotinylated peptide | 430,000 tested, 0.6% active; in the data active means inhibition mostly above about 37%, no sharp cut-off; inactive means mostly below about 20%
# BJeLR viability: BJeLR cell viability loss | BJeLR (HRASV12) viability, CellTiter-Glo ATP luminescence, 48 h | inhibition, % (concentration not given with the values) | 300,000 tested, 0.17% active | AID 1554; in the data active means inhibition above about 50%
# RecA intein inh: Mtb RecA intein splicing inhibition; inhibition, % (concentration not given with the values); AID 2221; P9WHJ3; cell-free RecA intein splicing, fluorescence; 290,000 tested, 0.75% active; in the data active means inhibition above about 30%
# Target sequence (P9WHJ3 whole entry, looked up): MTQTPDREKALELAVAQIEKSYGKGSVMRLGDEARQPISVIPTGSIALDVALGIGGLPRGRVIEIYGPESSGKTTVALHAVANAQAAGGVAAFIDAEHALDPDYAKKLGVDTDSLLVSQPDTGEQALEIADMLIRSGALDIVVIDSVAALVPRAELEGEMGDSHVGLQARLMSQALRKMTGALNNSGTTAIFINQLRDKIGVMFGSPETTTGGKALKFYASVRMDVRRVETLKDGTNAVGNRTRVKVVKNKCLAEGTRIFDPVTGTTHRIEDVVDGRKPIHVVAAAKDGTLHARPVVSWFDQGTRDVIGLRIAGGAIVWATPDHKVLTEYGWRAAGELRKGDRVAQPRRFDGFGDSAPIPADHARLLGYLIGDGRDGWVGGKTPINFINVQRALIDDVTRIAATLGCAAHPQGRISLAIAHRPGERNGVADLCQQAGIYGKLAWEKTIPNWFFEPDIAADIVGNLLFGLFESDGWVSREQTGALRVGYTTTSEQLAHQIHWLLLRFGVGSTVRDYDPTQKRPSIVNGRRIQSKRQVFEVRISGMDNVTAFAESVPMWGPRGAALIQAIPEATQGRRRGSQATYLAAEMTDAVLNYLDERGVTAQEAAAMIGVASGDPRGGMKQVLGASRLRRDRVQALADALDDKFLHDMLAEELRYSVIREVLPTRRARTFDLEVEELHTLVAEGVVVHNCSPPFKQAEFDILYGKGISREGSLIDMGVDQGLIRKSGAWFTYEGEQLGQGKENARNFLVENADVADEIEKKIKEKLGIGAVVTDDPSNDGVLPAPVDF
# PrP 5UTR inh: inhibition of PrP 5' UTR reporter expression. cell-based PrP 5' UTR mRNA reporter, plate reader. inhibition, % (no concentration beside the values). 340,000 tested, 0.35% active. AID 488862; in the data active means inhibition above about 52%
# PrP 5UTR single: prion 5' UTR mRNA inhibition, cherry-pick retest | shares compounds with PrP 5UTR inh | cell-based prion protein 5' UTR reporter, plate reader | inhibition, % at 2.5 µM | 1,100 tested, 48% active | AID 504592; in the data active means inhibition above about 54%
# Hits are given with their value; – = inactive; ? = inconclusive; · = no result given.
SMILES,PrPC surface inh,PfHsp40 yeast,PriA SSB inh,BJeLR viability,RecA intein inh,PrP 5UTR inh,PrP 5UTR single
COc1ccc(Cl)cc1C(=O)Nc1ccc(-n2nnn(C)c2=O)cc1,·,·,–,·,·,·,·
O=S(=O)(NC1c2cccc3cccc(c23)C1Cl)c1ccc(Cl)cc1 (stereo unspecified),·,·,–,·,·,·,·
COc1ccc(N/N=C(/C(N)=O)C2=NC(C)(C)Cc3ccccc32)cc1,–,–,·,–,–,–,·
O=C(NC1CCN(c2nccs2)CC1)c1cccs1,·,·,–,·,·,·,·
CCCCCCC[n+]1ccc(-c2cc[n+](CCCCCCC)cc2)cc1,–,–,–,–,–,–,·
CCOc1cc(/C=C/C(=O)c2ccc3c(c2)OCCO3)ccc1OCC(=O)N(C)C,–,–,–,–,–,60,–
O=c1cc(CSc2ccc(Cl)cc2)nc(-c2ccccc2)[nH]1,–,–,–,–,–,–,·
O=C(CN1C(=O)c2ccccc2S1(=O)=O)c1ccc2c(c1)OCCCO2,–,–,–,–,–,94.9,97.3
CC(O)C1C=CC=CC(=O)OC2CC3OC4C5OC5(C)CCC4(COC(=O)C4OC4(C)C(O)CO1)C2(C)C31CO1 (stereo unspecified),90.2,·,·,·,·,83.2,82.4
C(=N\Nc1ccc2ccccc2n1)/c1ccc2c(c1)OCCO2,–,–,·,–,–,83,69
Nc1cc(=O)[nH]c(SCCSc2cc(Cl)ccc2Cl)n1,–,–,–,–,–,57.7,–
COc1ccc(S(=O)(=O)NCCNc2ccc(-n3cccc3)nn2)c(OC)c1OC,·,·,–,·,·,·,·
O=C(O)C1(Br)CC12c1ccccc1-c1ccccc12 (stereo unspecified),–,–,–,·,·,53.8,–
O=C(NCc1cccs1)N1CCC(n2ccnn2)CC1,·,·,–,·,·,·,·
CC(Oc1ccccc1)C(=O)NCCn1ccnc1C1CC1 (stereo unspecified),·,·,–,·,·,·,·
CCc1ccn2cc(-c3ccc4c(c3)OCO4)nc2c1,–,–,–,–,–,74.4,83.9
COc1cccc(-n2nnc3c(SC(C(C)=O)C(=O)N(C)C)ncnc32)c1 (stereo unspecified),·,·,–,·,·,·,·
O=C(Cn1cnc(-c2ccc(F)cc2)cc1=O)Nc1ccccc1-c1cn2ccsc2n1,·,·,–,·,·,·,·
O=Cc1cn(Cc2cccc([N+](=O)[O-])c2)c2ccccc12,–,–,–,–,–,71.2,–
CSc1ncccc1C(=O)N1CCC(CNS(C)(=O)=O)CC1,·,·,–,·,·,·,·
CCCN1CCN(CC(=O)Nc2nnc(C)s2)CC1,–,–,–,–,–,52,–
CC(=NNC(=O)c1cc(Cl)ccc1O)C12CC3CC(CC(C3)C1)C2,·,·,–,·,·,·,·
C[C@@H]1O[C@@H](O[C@H]2C[C@@H](O)[C@]3(CO)[C@H]4[C@H](O)C[C@]5(C)[C@@H](C6COC(=O)C6)CC[C@]5(O)[C@@H]4CC[C@]3(O)C2)[C@H](O)[C@H](O)[C@H]1O (stereo partly specified),–,–,–,71,–,59,70
CCN1C(=O)[C@H]2[C@@H](c3ccc(C)cc3)N3C(=O)N(c4ccc(C)cc4)C(=O)[C@@]3(CC)[C@H]2C1=O,–,–,–,–,–,–,·
Cc1cc(NC(=O)CSc2nnc(-c3ccco3)n2C)no1,–,–,–,·,·,88,–
SMILES,PrPC surface inh,PfHsp40 yeast,PriA SSB inh,BJeLR viability,RecA intein inh,PrP 5UTR inh,PrP 5UTR single
O=C(CN1C(=O)c2ccccc2S1(=O)=O)c1ccc2c(c1)OCCO2,–,–,–,–,–,91.1,93.4
CCOP(=O)(OCC)c1nc(-c2cccc3ccccc23)oc1N1CCCCC1,–,–,–,–,–,72,–
C=C(C)C1CC=C(C)/C(=N/Nc2ccccc2[N+](=O)[O-])C1 (stereo unspecified),–,–,·,–,–,–,·
CN1C(=O)C(=Cc2ccc(N3CCCCC3)o2)C(=O)N(C)C1=S,–,–,–,–,–,54,–
CCCc1nc(SCC(=O)Nc2ccc(N3CCOCC3)cc2)c2ccccc2n1,–,–,–,–,–,–,·
COc1ccc(C(CNC(=O)C(CCSC)NC(=O)c2ccccc2Cl)N2CCCCC2)cc1 (stereo unspecified),–,–,–,·,·,71.6,–
CN=c1scc(-c2cccs2)n1/N=C/c1ccccc1O,–,–,·,–,–,94,90
CC(C)(C)OC(=O)N1CCCC[C@H]1c1cc(C(N)=O)n[nH]1,·,·,–,·,·,·,·
c1nc(CCO[C@H]2CCCCO2)cc2cc3c(cc12)OCO3,–,–,–,·,·,63,–
CCCCOc1ccc(C(O)=C2C(=O)C(=O)N(Cc3cccnc3)C2c2ccncc2)c(C)c1 (stereo unspecified),·,·,–,·,·,·,·
Oc1ccc(Cl)cc1C=Nc1ccccc1Br,–,–,–,–,–,57,–
CCOC(=O)c1[nH]c2c(c1C)C(=O)CC(c1ccco1)C2 (stereo unspecified),–,–,–,–,–,61,93
CN(C)c1ccc(/C=C2\SC(N3CCCCC3)=NC2=O)cc1,–,–,–,–,–,57,–
Cc1cc(=O)oc2cc(OCC(=O)N3CC4C[C@H](C3)Cn3c4cccc3=O)c(Cl)cc12,·,·,–,·,·,·,·
O=C(c1ccc2c(c1)OCO2)N1CCC2(CC1)Oc1ccc(Cl)cc1C(=O)C21CC(c2cccnc2)=NO1 (stereo unspecified),–,–,–,–,–,53,–
Cc1ccsc1C=NN=C1C(=O)Nc2ccccc21,·,·,–,·,·,·,·
O=C(NC1CCC(Oc2ccccn2)CC1)c1ccno1 (stereo unspecified),·,·,–,·,·,·,·
CN(C)CCCNC(=O)CC(c1ccccc1)c1ccccc1O (stereo unspecified),–,–,–,–,·,71,–
CN(C)c1ccc(CCc2ccc(N)cc2)cc1,–,–,–,–,–,57,53
Fc1ccc(-c2nnc(NC3=NCCCCC3)o2)cc1,–,–,–,–,–,77.9,64.1
Cn1c(=O)oc2cc(S(=O)(=O)N3CCC(C(=O)N4CC=C(c5ccccc5)CC4)CC3)ccc21,–,–,115.4,·,·,61.2,–
COc1ccc(-c2ccnc3cc(C(=O)O)nn23)cc1,–,–,–,–,–,84,–
O=C(Nc1cccc(S(=O)(=O)N2CCOCC2)c1)c1cnn2c(C(F)F)cc(-c3ccccc3)nc12,–,–,–,–,–,80,–
COc1cccc(-c2sc3ccccc3c2-c2ccc(OCCN3CCCC3)cc2)c1,–,?,–,·,·,–,·
CCc1ccc2c(c1)C1(NN=C(c3ccc(C)cc3)S1)C(=O)N2 (stereo unspecified),–,–,–,–,–,–,·
SMILES,PrPC surface inh,PfHsp40 yeast,PriA SSB inh,BJeLR viability,RecA intein inh,PrP 5UTR inh,PrP 5UTR single
CCCC1=C(C(=O)OCC)C(c2c(C)nn(-c3ccccc3)c2Cl)C(C#N)=C(N)O1 (stereo unspecified),–,–,–,–,–,–,·
Cc1cnc(NC(=O)COc2ccccc2Cl)s1,–,–,–,–,–,63,?
Nc1c(-c2ccccc2)cnn1-c1cccc(Cl)c1,–,–,–,–,–,–,·
COc1ccc(-c2oc(=O)c3cc(OC)c(OC)cc3c2/C=C/c2ccc(OC(C)=O)cc2)cc1,–,–,–,·,·,–,·
CCOc1ccccc1C(=O)NN=Cc1cccc2cccnc12,·,·,–,·,·,·,·
c1ccc(-c2nc(N3CCN(c4ccccc4)CC3)nc(-n3ccnc3)n2)cc1,–,–,–,–,–,–,·
